Screens as filed in PubChem BioAssay.
ELG1 repair inh = inhibitors of ELG1-dependent DNA repair in HEK293T cells; HEK293T ELG1-luciferase reporter, luminescence, 16 h; DNA damage induced by 5-fluorouridine; Potency, µM (titrated, usually from 46.1 µM), for the others: at the top dose activity change, negative = inhibition, usual class: inhibitors; 330,000 compounds, 2.3% hits; AID 504467; note: potency is the fitted concentration of half-maximal effect; nearly all actives have a fitted effect of over 55% in size
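In this reporter screen, reduction of luminescence relative to DMSO vehicle indicated activity. Compounds and 5-fluorouridine were added together to 2,000 cells per well, incubated for 16 hr at 37 °C, then developed with ONE-Glo.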
IL-1B inflam inh = inflammasome signaling inhibition, IL-1 beta readout; THP-1 LPS/ATP IL-1B secretion, AlphaLISA, 16 h; stronger effect = lower value; activity change, % at 57.5 µM; 360,000 compounds, 4.7% hits; AID 743279; in the data active = activity change below about -50%; inconclusive = mostly about -30% to -49%
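THP-1 cells pretreated 1 hr with compounds (up to 57.5 uM final), then stimulated with LPS (250 ng/mL final) plus ATP (1.25 mM final); secreted IL-1B measured by AlphaLISA after 16 hr, decreased signal indicating inhibition.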
DT40 TDP1 no CPT = qHTS for Inhibitors of human tyrosyl-DNA phosphodiesterase 1 (TDP1): qHTS in cells in absence of CPT; 420,000 compounds, 15% hits; DT40 Tdp1-/- hTDP1 cells, no CPT, ATP luminescence, 48 h; Potency, µM (top dose mostly 46.2 µM), inactives show at the highest dose activity change, negative = growth inhibition, hits mostly inhibitors; note: potency is the fitted concentration of half-maximal effect; nearly all actives have a fitted effect of over 55% in size
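Camptothecin absent (DMSO only). Human TDP1-complemented DT40 knockout cells, 400 cells/well, 37 °C for minimum 48 hr; ATP measured via CellTiter-Glo, 30 min dark incubation, luminescence.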
HT1080 IDH1KD tx = kills HT-1080 cells with IDH1 knockdown | Potency, µM (doses to about 46.1 µM), inactives show at the top dose activity, negative = toxicity, most hits filed as cytotoxic | AID 686971 | HT-1080 IDH1 knockdown viability, ATP luminescence, 48 h | 360,000 compounds, 2% hits;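 note: potency is the fitted concentration of half-maximal effect; 0% = DMSO wells and -100% = cell-free medium wells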
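Luminescent ATP read-out (CellTiter-Glo, 10 min at room temperature) after 48 h compound exposure at 37 °C gave viability of IDH1-knockdown HT-1080 cells. Activity was normalised to DMSO and cell-free wells, then fitted as concentration-response curves.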
DT40 TDP1 CPT = DT40-hTDP1 cell growth loss with CPT. chicken DT40 Tdp1-/-;hTDP1 cells + 20 nM CPT, ATP luminescence, 48 h. Potency, µM (highest dose often 46.2 µM), without a hit: at the highest dose activity change, negative = growth inhibition, most hits filed as inhibitors. 420,000 compounds, 12% hits. AID 686979; note: potency is the fitted concentration of half-maximal effect; nearly all actives have a fitted effect of over 55% in size
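Cell growth measured by CellTiter-Glo luminescence after a minimum 48 h, 37 C compound exposure with 20 nM CPT in Tdp1-knockout DT40 cells stably expressing hTDP1, seeded 400/well; qHTS titration format.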
HT1080-NT tox = kills 2HG-producing HT-1080-NT fibrosarcoma cells; HT-1080-NT fibrosarcoma viability, CellTiter-Glo ATP luminescence, 48 h; Potency, µM (top dose mostly 46.1 µM), for inactives: at the top dose activity, negative = less viability, most hits filed as cytotoxic; 360,000 compounds, 1.6% hits;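 note: NT is the 2HG producing partner of a matched IDH1 knockdown line; potency is the fitted concentration of half-maximal effect; 0% = DMSO-treated cells and -100% = media-only wells without cells; nearly all actives have a fitted effect of over 55% in size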
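Toxicity toward the 2HG-producing NT line was scored as %Activity, normalised to DMSO and no-cell wells, from CellTiter-Glo luminescence after 48 hours' treatment.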
ELG1 FLuc counter = luciferase inhibition in cell-free luciferin readout for ELG1 hits; shares compounds with ELG1 repair inh; cell-free firefly luciferase luminescence counter-screen, ViewLux; Potency, µM (highest dose often 46.1 µM), for inactives: at the top dose activity change, negative = inhibition, actives largely listed as inhibitors; 350 compounds, 3% hits; AID 624247; note: potency is the fitted concentration of half-maximal effect
ELG1 Luc conf = confirmation of human ELG1-dependent DNA repair inhibitors; Potency, µM (doses to about 46.1 µM), for the others: top-dose activity change, negative = inhibition, actives largely listed as inhibitors; HEK293T ELG1-luciferase levels, luminescence; cells co-treated with 5-fluorouridine; 670 compounds, 68% hits; AID 624248; shares compounds with ELG1 repair inh; note: potency is the fitted concentration of half-maximal effect; nearly all actives have a fitted effect of over 55% in size
ELG1-Luc MMS = confirmation of human ELG1 repair inhibitors, MMS stimulated; shares compounds with ELG1 repair inh; HEK293T luciferase-tagged ELG1 level, MMS stimulated; Potency, µM (highest dose often 46.1 µM), for the others: at the highest dose activity change, negative = inhibition, actives largely listed as inhibitors; 670 compounds, 53% hits; note: potency is the fitted concentration of half-maximal effect; nearly all actives have a fitted effect of over 60% in size
ELG1 5-FU = confirmation of ELG1 repair inhibitors: viability with 5FU. shares compounds with ELG1 repair inh. cell viability with 5-FU, ELG1-dependent repair. Potency, µM (series often up to 46.1 µM), for inactives: at the highest dose activity change, negative = viability loss, most hits filed as cytotoxic. 670 tested, under 10 active. AID 624250;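 note: ELG1-luc HEK293T cells cotreated with 5-fluorouridine at 10 µM final; potency is the fitted concentration of half-maximal effect; viability measured 16 h after compound addition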
ELG1 MMS cell = confirmation of ELG1 repair inhibitors: viability with MMS | Cell viability with MMS, ELG1-dependent DNA repair | 670 compounds, 33% hits | shares compounds with ELG1 repair inh | Potency, µM (top dose mostly 46.1 µM), inactives show at the top dose activity change, negative = viability loss, usual class: cytotoxic;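 note: ELG1-luc HEK293T cells co-treated with 10 µM MMS; potency is the fitted concentration of half-maximal effect; viability read 16 h after compound addition; nearly all actives have a fitted effect of over 60% in size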
ELG1 unstim viab = unstimulated viability counter-screen for ELG1 repair hits. cell viability counter-screen, unstimulated, luminescence. shares compounds with ELG1 repair inh. 900 compounds, 8% hits. Potency, µM (series often up to 45.9 µM), inactives show at the highest dose activity change, negative = loss of viability, usual class: cytotoxic;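 note: potency is the fitted concentration of half-maximal effect; compound exposure lasted 16 hours before reading; nearly all actives have a fitted effect of over 55% in size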
FLuc enzyme = counter-screen for ELG1 repair inhibitors: firefly luciferase inhibition; shares compounds with ELG1 repair inh; purified firefly luciferase, luminescence counter-screen; Potency, µM (doses to about 57.5 µM), inactives show at the highest dose activity, negative = inhibition, actives largely listed as inhibitors; 350 compounds, 10% hits; AID 624253; note: potency is the fitted concentration of half-maximal effect
* marks the source's active call; other numbers are inactive results; u = inconclusive; x = not tested or not shown; [ ] = dose if it differs, or a comment. Compounds with a hit are over-represented: about 19% of the library has one in this group of screens. Unless noted, calls come from the whole dose curve; as a rule, active = well fitted curve in the direction sought with a large enough effect; inconclusive = small, poorly fitted or top-dose-only effect, or another doubt; inactive = no such curve, though single readings can be large; an effect the other way counts as inactive or inconclusive. Unless noted, % is set by controls: 0 for no effect and ±100 for the full control effect.

SMILES	ELG1 repair inh	IL-1B inflam inh	DT40 TDP1 no CPT	HT1080 IDH1KD tx	DT40 TDP1 CPT	HT1080-NT tox	ELG1 FLuc counter	ELG1 Luc conf	ELG1-Luc MMS	ELG1 5-FU	ELG1 MMS cell	ELG1 unstim viab	FLuc enzyme
Cc1c(C(C)C)c(=O)n(-c2ccc(S(=O)(=O)NC3CCCCC3)cc2)n1C	2.1µM*	-54*	5.2µM*	-11%	5.8µM*	-5%	x	u	2.2µM*	-12%	2.5µM*	u	x
Cc1ccc(-c2nnc(NCc3nc4ccccc4[nH]3)c3ccccc23)cc1S(=O)(=O)N1CCOCC1	4.6µM*	-9	10µM*	-5%	15µM*	-3%	x	7.1µM*	16µM*	9%	u	u	x
c1ccc(-c2cc3cc4c(cc3cn2)OCO4)cc1	u	59	u	-2%	u	-12%	x	x	x	x	x	u	x
CC(=O)c1cc(F)ccc1OCC(=O)Nc1ccc2c(c1)OCO2	u	-9	-17%	u	-18%	-27%	x	x	x	x	x	-9%	x
Cc1cc(S(=O)(=O)Nc2nc(CN3CCOCC3)nc3sc4c(c23)CCCC4)ccc1F	1%	34	u	-1%	-1%	-6%	77%	0%	15%	-7%	-4%	-11%	-1%
O=C(c1ccccc1-n1cccn1)N1CCOc2ccc(CN3CCOCC3)cc2C1	x	x	-22%	x	12%[9.04 µM]	x	x	x	x	x	x	x	x
COc1cc(-c2cc(C(=O)Nc3cccc(C(C)=O)c3)c3ccccc3n2)cc(OC)c1OC	1.6µM*	-19	u	u	6.5µM*	-25%	x	0.71µM*	11µM*	u	-10%	u	x
COC(=O)Cn1c2[n+](c3ccccc31)CC(O)CS2 (stereo not given)	u	4	7%	2%	-1%	18%	8%	23%	8%	-4%	-1%	-1%	2%
